In PubChem BioAssay (NCATS):
Inconclusive results are not listed. Values without a mark were called inactive. Calls of active or inactive are those of the source. The call rests on the fitted dose curve; in most records, active means well fitted cell-killing curve with a large enough effect; inconclusive means small, poorly fitted or top-dose-only effect, or effect the other way; inactive means no such curve, though single readings can be large or run the other way.

assay: Quantitative High-Throughput drug screen in 47 multiple myeloma cell lines against the NCATS MIPE library collection: KMS12PE_JCRB cell viability assay (AID 1918972); conditions: KMS12PE myeloma viability, CellTiter-Glo ATP, 48 h; series mostly up to 45.8 µM; viability: at the top concentration; further: nearly all actives have a fitted effect of over 30% in size
Excerpt: PI: Beverly A. Mock Ph.D.
Laboratory of Cancer Biology and Genetics,
Center for Cancer Research, National Cancer Institute,
National Institute of Health, Bethesda, Maryland
Drug resistance and disease progression are common in multiple myeloma (MM) patients, underscoring the need for new therapeutic combinations. […] We hypothesized that effective combinations would reduce MYC expression and enhance p16 activity. […] These preclinical data identify potentially useful drug combinations for evaluation in drug-resistant MM and reveal potential mechanisms of combined drug sensitivity.
Described herein is the primary MIPE qHTS used to cherrypick compounds. Validated compounds were then further tested for potential synergistic activiy.
[1] Peat TJ, Gaikwad SM, Dubois W, Gyabaah-Kessie N, Zhang S, Gorjifard S, Phyo Z, Andres M, Hughitt VK, Simpson RM, Miller MA, Girvin AT, Taylor A, Williams D, D'Antonio N, Zhang Y, Rajagopalan A, Flietner E, Wilson K, Zhang X, Shinn P, Klumpp-Thomas C, McKnight C, Itkin Z, Chen L, Kazandijian D, Zhang J, Michalowski AM, Simmons JK, Keats J, Thomas CJ, Mock BA. Drug combinations identified by high-throughput screening promote cell cycle transition and upregulate Smad pathways in myeloma. Cancer Lett. 2023 Aug 1;568:216284. doi: 10.1016/j.canlet.2023.216284. Epub 2023 Jun 24. PMID: 37356470; PMCID: PMC10408729.
SEQUENCE No. (e.g., 1, 2, 3, etc.); […] (e.g., Cells, Incubation, Reagent, etc.); VALUE and DESCRIPTION.
1; Cells; 5 uL; white, solid bottom 1536-well Greiner assay plate.
2; Compounds; 23 nL; Kalypsis pin tool (Wako USA) equipped with a 1536-well pin head to transfer to the assay plates.
3; Incubation; 48 hours; 37C incubation.
4; Reagent;5uL; CellTiter Glo (Promega).
5; Detector; 425V; Luminescence; Viewlux PerkinElmer.
NOTES (numbers refer to Sequence numbers above)
1. The cell-based screening methods employed in this study were like those previously published. Briefly, the corresponding myeloma cell lines were screened in 1,536-well plates with 500 cells, 5-uL per well for inhibition of cell viability (assessed by measuring ATP levels with CellTiterGlo).
2. NCATS MIPE 4.0 library of approved and investigational drugs were added using the Kalypsis pin tool. Wells treated with DMSO only for 100% viability and media only wells for 0% viability were used as controls.
3. The assay plates were covered and incubated for 48 hours in a 37C, 5% CO2 incubator with controlled humidity.
4. After 48 hours, CellTilter-GloTM luminescent substrate mix (Promega) reagent was added to the assay plate and plates we incubated for 5 min at room temperature.
5. Signal was measured as median relative luminescence units on a ViewLux (PerkinElmer) multiplate reader.
[1] Heske CM, Davis MI, Baumgart JT, Wilson K, Gormally MV, Chen L, Zhang X, Ceribelli M, Duveau DY, Guha R, Ferrer M, Arnaldez FI, Ji J, Tran HL, Zhang Y, Mendoza A, Helman LJ, Thomas CJ. Matrix Screen Identifies Synergistic Combination of PARP Inhibitors and Nicotinamide Phosphoribosyltransferase (NAMPT) Inhibitors in Ewing Sarcoma. Clin Cancer Res. 2017 Dec 1;23(23):7301-7311. doi: 10.1158/1078-0432.CCR-17-1121. Epub 2017 Sep 12. PMID: 28899971; PMCID: PMC6636827.
Potency means the concentration at half of the fitted maximal effect.

Row | Structure (SMILES) | Potency | viability
1 | O=C(C=CC#Cc1cccc(NS(=O)(=O)c2ccccc2)c1)NO | 1.18 µM (active) | –
2 | OC[C@@H](O)[C@@H](O)[C@H](O)[C@@H](O)CO | – | 116%
3 | Cc1cnn(C)c1C(=O)Nc1cc(Nc2ccc3c(C=Cc4ccccn4)n[nH]c3c2)ccc1F | 2.96 µM (active) | –
4 | CC(=O)O[C@]1(C(C)=O)CC[C@H]2[C@@H]3C=C(C)C4=CC(=O)CC[C@]4(C)[C@@H]3CC[C@@]21C | 11.8 µM (active) | –
5 | N#CNC(=NCCCCCCOc1ccc(Cl)cc1)Nc1ccncc1 | 0.0042 µM (active) | –
6 | C[C@H](NC(=O)[C@@H](O)c1cc(F)cc(F)c1)C(=O)N[C@@H]1C(=O)N(C)c2ccccc2-c2ccccc21 | – | 106%
7 | COc1cc(C[C@@H](CO)[C@H](CO)Cc2ccc(O)c(OC)c2)ccc1O | 3.72 µM (active) | –
8 | CN(CC(=O)N(Cc1ccc(C2CCCCC2)cc1)c1ccc(C(=O)O)c(O)c1)S(=O)(=O)c1c(F)c(F)c(F)c(F)c1F | 7.43 µM (active) | –
9 | C[N+]1(C)[C@@H]2C[C@@H](OC(=O)C(O)(c3cccs3)c3cccs3)C[C@H]1[C@@H]1O[C@@H]12 | – | 97.2%
10 | C=C1C(=CC=C2CCC[C@]3(C)[C@@H]([C@H](C)CCCC(C)(C)O)CC[C@@H]23)C[C@@H](O)C[C@@H]1O | 6.62 µM (active) | –
11 | Cc1cnc(NC(=O)Nc2cc(Br)c(C)cc2OC[C@@H]2CNCCO2)cn1 | 0.833 µM (active) | –
12 | CN(C)CC(=O)N1CCC(c2ccc(NC(=O)c3ncc(C#N)[nH]3)c(C3=CCCCC3)c2)CC1 | 5.26 µM (active) | –
13 | CC(=O)SCC(Cc1ccccc1)C(=O)NCC(=O)OCc1ccccc1 (stereo not given) | 1.66 µM (active) | –
14 | C=C(C)[C@@H]1CC[C@]2(C(=O)O)CC[C@]3(C)[C@H](CC[C@@H]4[C@@]5(C)CC[C@H](O)C(C)(C)[C@@H]5CC[C@]43C)[C@@H]12 | 0.0372 µM (active) | –
15 | OCCN1C[C@H](O)[C@@H](O)[C@H](O)[C@@H]1CO | – | 136%
16 | CC(C)(C)c1nc2c3cc[nH]c(=O)c3c3cc(F)ccc3c2[nH]1 | – | 121%
17 | COc1cc(OC)c(NC(=O)Nc2cc(C)on2)cc1Cl | – | 98.9%
18 | CC(C)NC[C@@H](C(=O)N1CCN(c2ncnc3c2[C@H](C)C[C@H]3O)CC1)c1ccc(Cl)cc1 | 0.469 µM (active) | –
19 | CC(C)C[C@H](NC(=O)CNC(=O)c1cc(Cl)ccc1Cl)B1OC(=O)CC(CC(=O)O)(C(=O)O)O1 (stereo not given in full) | 0.0469 µM (active) | –
20 | Cn1cnc(=N)c2[nH]cnc21 | 0.0935 µM (active) | –

Row | Structure (SMILES) | Potency | viability
21 | COc1cc2c(cc1OC)[C@@H]1C(=O)c3ccc4c(c3O[C@@H]1CO2)C=CC(C)(C)O4 | 0.372 µM (active) | –
22 | O=C(C=CC=Cc1ccc2c(c1)OCO2)N1CCCCC1 | 16.6 µM (active) | –
23 | CCN1CCN(C(=O)N[C@H](C(=O)N[C@@H]2C(=O)N3C(C(=O)O)=C(CSc4nnnn4C)CS[C@@H]23)c2ccc(O)cc2)C(=O)C1=O | – | 127% [at 15.3 µM]
24 | CC(=O)OCC(=O)[C@@]12N=C(C)O[C@H]1C[C@H]1[C@@H]3CCC4=CC(=O)C=C[C@]4(C)[C@@H]3[C@@H](O)C[C@@]12C | – | 115%
25 | O=C(O)C[C@H](O)C[C@H](O)C=Cc1c(C2CC2)nc2ccccc2c1-c1ccc(F)cc1 | 3.72 µM (active) | –
26 | O=C1NC(=O)[C@@H](c2cn3c4c(cccc24)CCC3)[C@H]1c1c[nH]c2ccccc12 | 0.148 µM (active) | –
27 | CC(C(C)N1CC(=O)NC(=O)C1)N1CC(=O)NC(=O)C1 (stereo not given) | 1.32 µM (active) | –
28 | COc1cccc2c1C(=O)c1c(O)c3c(c(O)c1C2=O)C[C@@](O)(C(C)=O)C[C@H]3O[C@H]1C[C@H](N)[C@H](O)[C@H](C)O1 | 0.0662 µM (active) | –
29 | C=Cc1c(C)c2cc3nc(cc4[nH]c(cc5nc(cc1[nH]2)C(C)=C5CCC(=O)O)c(CCC(=O)OC)c4C)[C@@]1(C)C3=CC=C(C(=O)OC)[C@H]1C(=O)OC | 0.187 µM (active) | –
30 | C[C@]12CCC(=O)C=C1[C@@H]1CC1[C@H]1[C@H]3[C@@H]4C[C@H]4[C@@]4(CCC(=O)O4)[C@@]3(C)CC[C@H]12 (stereo not given in full) | 20.9 µM (active) | –
31 | CC(=O)N1CCN(c2ccc(OCc3nn(C)c(C)c3-c3cccc4c(CCCOc5cccc6ccccc56)c(C(=O)O)n(Cc5cccnc5)c34)cc2)CC1 | 0.469 µM (active) | –
32 | N#CC(=C(N)Sc1ccc(N)cc1)c1ccccc1C(F)(F)F | – | 135%
33 | COc1cc2c(Nc3ccc(Cl)c(Cl)c3F)ncnc2cc1OCC1C[C@@H]2CN(C)C[C@H]2C1 | 1.87 µM (active) | –
34 | COc1ccc(C(C)=O)c(O)c1 | – | 95.8%
35 | COC(=O)[C@@H]1[C@H]2C[C@@H]3c4[nH]c5ccccc5c4CCN3C[C@@H]2CC[C@@H]1O | – | 104%
36 | CC(O)(C#Cc1ccc2c(c1)N(c1nc(N)ncc1Cl)CC2)c1nccs1 (stereo not given) | 13.2 µM (active) | –
37 | COc1ccc2c(c1OC)C(=O)OC2[C@H]1c2c(cc3c(c2OC)OCO3)CCN1C (stereo not given in full) | 0.105 µM (active) | –
38 | CCOC(=O)[C@H](CCc1ccccc1)N[C@@H](C)C(=O)N1[C@@H](C(=O)O)C[C@H]2CCC[C@@H]21 | 7.43 µM (active) | –
39 | O=C1NC(=O)C(=Cc2ccc3nccc(-c4ccncc4)c3c2)S1 | 0.332 µM (active) | –
40 | C[C@@H]1[C@H](C)CC[C@]2(C(=O)O)CC[C@]3(C)C(=CC[C@@H]4[C@@]5(C)C[C@@H](O)[C@H](O)[C@@](C)(CO)[C@H]5CC[C@]43C)[C@@H]12 | – | 88.6%
